# Source: PMC5540273 (PLoS ONE, 2017)
# What was measured:
# Conditions in all cases: concentration: 1 μM, replicates: in singlicate; n = 1
# CDK8 = test system: CDK8
# CDK9 = test system: CDK9
# CDKL1 = test system: CDKL1
# CDKL2 = test system: CDKL2
# CDKL3 = test system: CDKL3
# CDKL5 = test system: CDKL5
# CHEK1 = test system: CHEK1
# CHEK2 = test system: CHEK2
# CIT = test system: CIT
# CLK1 = test system: CLK1
# CLK2 = test system: CLK2
# CLK3 = test system: CLK3
# CLK4 = test system: CLK4
# CSF1R-autoinhibited = test system: CSF1R-autoinhibited
# CSF1R = test system: CSF1R
# CSK = test system: CSK
# CSNK1A1L = test system: CSNK1A1L
# CSNK1A1 = test system: CSNK1A1
# CSNK1D = test system: CSNK1D
# CSNK1E = test system: CSNK1E
# 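Note: KINOMEscan kinase panel screen.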
SMILES,%Inh (CDK8) [%],%Inh (CDK9) [%],%Inh (CDKL1) [%],%Inh (CDKL2) [%],%Inh (CDKL3) [%],%Inh (CDKL5) [%],%Inh (CHEK1) [%],%Inh (CHEK2) [%],%Inh (CIT) [%],%Inh (CLK1) [%],%Inh (CLK2) [%],%Inh (CLK3) [%],%Inh (CLK4) [%],%Inh (CSF1R-autoinhibited) [%],%Inh (CSF1R) [%],%Inh (CSK) [%],%Inh (CSNK1A1L) [%],%Inh (CSNK1A1) [%],%Inh (CSNK1D) [%],%Inh (CSNK1E) [%]
COC(=O)Nc1nc2cc(Oc3ccc(NC(=O)Nc4cc(C(F)(F)F)ccc4F)cn3)ccc2[nH]1.Cl.Cl [GW681170],100,0,29,98.3,56,0,0,24,100,42,8,0,61,0,67,0,0,0,6,0
CSc1cccc2c(-c3ccncn3)c(-c3ccc(F)cc3)nn12 [GW514786],37,0,6,31,0,3,81,0,79,18,0,11,13,21,0,0,21,61,84,69
COc1cccc(-c2ccc3c(NC(=O)C4CC4)n[nH]c3n2)c1 [SB-710903],50,0,0,67,0,0,0,0,5,15,100,0,20,54,10,0,12,0,18,16
O=C(Nc1ccccc1F)NC1CCN(c2ccnc(Nc3ccc(F)cc3)n2)CC1 [GSK1379800],51,0,0,17,0,0,0,0,0,9,0,0,0,46,5,0,27,0,54,60
Cc1ccc(C)c(NC(=O)NC2CCN(c3ccnc(Nc4ccc(F)cc4)n3)C2)c1 (stereo not shown) [GSK1379720],21,0,1,35,0,0,0,0,0,23,0,0,0,25,0,0,0,0,6,11
Cc1ccc(C(=O)N2CC[C@@H](O)C2)cc1-n1c(C)cc(OCc2ccc(F)cc2F)c(Br)c1=O,0,1,14,0,1,0,0,6,6,5,0,0,0,0,75,0,0,0,0,0
Cn1cc(-c2[nH]c3cc(NC(=O)[C@H](N)C4CCCCC4)cc4c3c2C=NNC4=O)cn1,0,0,16,0,18,0,98.4,96.6,97.5,56,16,13,55,49,100,71,3,24,14,11
Cl.Cl.NCC(NC(=O)c1cc(-c2ccccc2)c(-c2ccnc3[nH]ccc23)s1)c1ccccc1 (stereo not shown) [GSK1321561],30,0,8,24,58,0,0,0,99.9,33,0,49,19,0,0,0,97.1,95.7,98,99.9
